# Mcl1 Noxa PPI – Mcl-1/Noxa binding inhibitors, primary screen, biochemical, TR-FRET, 1536-well. TR-FRET Mcl-1/Noxa peptide binding, 2 h. inhibition, % at 21.7 µM. 220,000 tested, 1.5% active. AID 1022, 2008;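 active = compounds that cut the protein-peptide binding signal by more than 50% relative to plate controls in a single-dose test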;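 note: His-tagged Mcl-1 with rhodamine Noxa BH3 peptide and terbium anti-His antibody; 0% = Mcl-1 plus Noxa peptide wells and 100% = peptide-only wells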
# Target sequence (Q07820 whole entry, looked up): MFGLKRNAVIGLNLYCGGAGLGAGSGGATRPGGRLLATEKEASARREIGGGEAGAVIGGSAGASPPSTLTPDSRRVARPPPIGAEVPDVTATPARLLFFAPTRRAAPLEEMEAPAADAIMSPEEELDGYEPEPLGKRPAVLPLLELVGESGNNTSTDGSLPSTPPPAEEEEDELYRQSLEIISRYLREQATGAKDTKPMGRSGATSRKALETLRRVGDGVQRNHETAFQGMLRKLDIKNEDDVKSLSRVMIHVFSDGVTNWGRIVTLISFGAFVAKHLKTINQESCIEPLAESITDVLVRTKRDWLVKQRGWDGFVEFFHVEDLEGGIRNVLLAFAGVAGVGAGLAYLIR
# Mcl1 Bid PPI – Mcl-1/Bid binding inhibitors, primary screen, biochemical, TR-FRET, 1536-well; 220,000 tested, 0.97% active; Induced myeloid leukemia cell differentiation protein Mcl-1 (Homo sapiens), Q07820; TR-FRET Mcl-1/Bid-Dy647 peptide binding; AID 1021, 2008; inhibition, % at 21.7 µM;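 active = compounds that cut the binding signal by more than half at the single screening dose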;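 note: His-tagged Mcl-1 with europium anti-His antibody binding Bid BH3 peptide; 0% = Mcl-1 plus peptide wells and 100% = peptide-only wells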
# 14-3-3 Bad PPI – inhibitors of 14-3-3 zeta/Bad binding, primary screen, biochemical, TR-FRET, bovine 14-3-3 zeta; TR-FRET 14-3-3zeta/Dy647-pBad peptide displacement, 1 h; inhibition, % at 21.7 µM; 220,000 tested, 0.71% active;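 active = inhibition above about 70%, limit read from the data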;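 note: 0% = full 14-3-3 plus peptide FRET controls and 100% = background without 14-3-3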
# Target sequence (P63103 whole entry, looked up): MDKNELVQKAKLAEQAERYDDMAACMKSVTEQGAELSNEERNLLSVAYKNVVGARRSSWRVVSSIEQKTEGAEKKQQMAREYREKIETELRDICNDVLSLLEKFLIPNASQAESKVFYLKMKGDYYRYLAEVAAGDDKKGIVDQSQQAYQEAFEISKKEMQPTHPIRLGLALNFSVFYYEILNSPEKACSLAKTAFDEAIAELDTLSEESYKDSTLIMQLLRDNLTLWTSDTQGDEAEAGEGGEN
# Mcl-1 Bim block – inhibitors of Bim peptide binding to Mcl-1, primary screen, biochemical, bead-based flow cytometry, multiplex. Induced myeloid leukemia cell differentiation protein Mcl-1 (Homo sapiens), Q07820. Bim peptide-Mcl-1 binding. inhibition, % at 10 µM. 190,000 tested, 0.1% active. AID 1009, 2008; in the data active = inhibition above about 40%;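 note: 0% = no compound tracer wells and 100% = peptide blocker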
# Arbovirus anti – antivirals against arbovirus infection, primary screen, cell-based, full library, 10K replicate subset. arbovirus infection cell-based antiviral screen. inhibition, % at 10 µM. 200,000 tested, 0.37% active; in the data active = inhibition above about 30%
# * hit, by the source's call; . = not tested or not shown; [ ] = remark or other dose. Compounds with a hit are over-represented: about 3% of the library has one in this group of screens.
SMILES,Mcl1 Noxa PPI,Mcl1 Bid PPI,14-3-3 Bad PPI,Mcl-1 Bim block,Arbovirus anti
CCCn1c(NCc2ccc3c(c2)OCO3)nc2ccccc21,18,-4,9,-2,12
N#C/C(=C(O)\C=C\c1ccccc1)c1nc2ccccc2[nH]1,67*,50,26,.,.
O=C(c1cccc(F)c1)N1CCC(c2nc3ccccc3s2)CC1,18,-29,3,2,9
CCN1/C(=C\C=C2\C(=O)N(c3ccccc3)C(=S)N2C)Sc2ccccc21,60*,78*,95*,-5,-12
O=C(NNC(=S)NCc1ccco1)c1ccc(S(=O)(=O)N2CCOCC2)cc1,2,-80,-13,0,-1
CCNc1nc(NCC)nc(C(=O)Nc2ccccc2)n1,65*,-48,-12,-2,-3
COc1ccc(S(=O)(=O)N2CCN(c3ccccc3OC)CC2)cc1OC,5,5,2,-5,49*
O=C1NCCN1CCN1C(=O)c2ccccc2NC1c1ccccc1 (centres undefined),0,-10,-4,.,.
COc1ccc(NS(=O)(=O)c2cccc(NC(=O)CCC(=O)c3cccs3)c2)cc1,7,-57,5,0,17
O=C(O)c1ccc(COc2ccc3ccccc3c2/C=C2/NC(=O)N(Cc3ccc(F)cc3)C2=O)cc1,17,-22,3,0,48*
CCN(CCn1cccn1)C(=O)CCc1nnc(CCCc2ccccc2)o1,2,-5,-2,-1,3
O=C(Cc1c(F)cccc1Cl)Nc1nc2ccccc2s1,4,-15,-1,1,-6
O=c1cc(O)c2ccc(O)cc2o1,-15,-17,7,-7,3
Cc1ccccc1NCC(=O)N/N=C/C(Br)=C/c1ccccc1,-3,90*,-2,2,-18
O=C(COC(=O)c1ccc(Br)o1)Nc1ccc(S(=O)(=O)N2CCCC2)cc1,44,60*,0,-4,-3
Cc1cc(C(=O)CN2C(=O)NC(CC(C)C)C2=O)c(C)n1-c1ccccc1F (centres undefined),19,-14,-12,-3,6
NNC(=S)Nc1cc(S(=O)(=O)N2CCOCC2)ccc1N1CCOCC1,7,-45,94*,0,-4
COc1ccc(C2(NC(C)=O)CCN(C(=O)c3cccs3)CC2)cc1,1,-10,0,-4,8
C/C(=N/NC(=O)CNC(=O)c1cccnc1)c1ccc([N+](=O)[O-])cc1,73*,3,2,2,1
O=C(N/N=C/c1ccc(Br)s1)c1c[nH]c2ccccc12,11,-34,-1,-7,-9
O=C(COC(=O)c1ccc(F)cc1F)Nc1ccc2[nH]c(=O)[nH]c2c1,69*,-1,0,0,-2
Cc1ccc2c(O)c(C)c(=O)[nH]c2n1,0,-27,-5,-1,-4
COc1ccc(/C=N/NS(=O)(=O)c2ccc(C)cc2)cc1OC(=O)c1ccccc1,-12,-19,1,4,15
Cc1ccccc1OCCCCCn1ccnc1,19,1,-17,0,7
C=CCN=C1SC(C)C(=O)N1S(=O)(=O)c1ccccc1 (centres undefined),23,-6,7,2,8
SMILES,Mcl1 Noxa PPI,Mcl1 Bid PPI,14-3-3 Bad PPI,Mcl-1 Bim block,Arbovirus anti
CC(c1nccs1)N(C)C(=O)CCc1nnc(CCc2ccccc2)o1 (centres undefined),1,3,-7,-8,4
CSCCC1COC(c2cccs2)=N1 (centres undefined),-3,-31,-22,0,1
O=C(COc1cccnc1[N+](=O)[O-])NCc1cccs1,0,-9,-11,-5,6
C=CCOc1c2ccc(C(=O)NCc3ccccc3OC)cc2nn1C,10,64*,-1,0,2
COc1ccccc1/C=C(/C(=O)OCC(=O)Nc1ccccc1C)c1ccccc1,21,12,14,3,6
O=C(O)CCCNc1ccc(S(=O)(=O)Nc2ccccc2C(=O)O)cc1C(=O)O,60*,22,6,-4,3
O=[N+]([O-])c1ccc(/C=N/n2c(CO)nc3ccccc32)s1,58*,30,10,-6,-6
O=C(Nc1cc(F)c(Br)cc1F)c1ccc(Cl)cc1,6,-14,5,.,.
CCOc1cc(/C=C2/C(=N)N3C=CSC3=NC2=O)ccc1OCCCOc1ccccc1C,35,57*,8,0,-3
CN(C1=NC(=O)CS1)c1ccc(O)cc1,-6,97*,2,.,.
COc1cc(-c2nc(-c3ccccc3)c(-c3cccs3)[nH]2)cc(OC)c1O,55*,-29,-2,4,-37
CCc1nc(N2CCN(Cc3ccc4c(c3)OCO4)CC2)c2oc3ccccc3c2n1,27,-4,80*,-1,-25
CC(C)c1ccccc1NC(=O)COc1ccc(C(=O)NCCc2ccccc2)cc1,13,-15,6,0,5
CCn1cc(-c2n[nH]c(=S)n2-c2ccc(C)cc2Br)c(=O)c2ccc(C)nc21,20,-14,0,.,.
COc1ccc2c3c(cccc13)C(=O)N(O)C2=O,-117,-37,-24,3,-19
CCCCN(C)Cc1cc(=O)oc2cc3c(cc12)CCCC3,-8,-6,-2,.,.
Cc1ccc(S(=O)(=O)NCC2(c3ccccc3)CCOCC2)cc1,-8,-9,-7,-4,1
O=C(Nc1ccc2nc(-c3ccco3)c(-c3ccco3)nc2c1)N1CCCCCC1,105*,59*,35,16,-9
CC(=O)c1cc2c(cc1NC(=O)C1CCC1)OCO2,-1,-28,6,0,-3
COc1cc(C(=O)Nc2nc(-c3ccc(F)cc3)cs2)ccc1OCC(=O)N1CCOCC1,18,-25,3,-4,83*
COc1ccc(/C=C2/SC(=O)N(CCC(=O)Nc3ccc(C)cc3)C2=O)cc1OC,3,2,8,0,-11
O=C(Nc1cccnc1)c1ccc(S(=O)(=O)c2ccc(Cl)cc2)cc1,7,-19,85*,0,10
CN1CCN(CCCNC(=O)c2ccc(/C=C3\Sc4ccccc4N(Cc4ccc(F)cc4)C3=O)cc2)CC1,13,-29,74*,0,-31
C/C(=N/NC(=O)c1ccc2c(c1)OCO2)c1ccc(NC(=O)C(F)(F)F)cc1,-58,31,86*,0,-7
COc1cccc(C(=O)NC2CC3CCCC(C2)N3CC(=O)Nc2ccc(N(C)C)cc2)c1 (centres undefined),34,-45,10,0,2

# Compound activity (PubChem BioAssay)
